Test results: PubChem BioAssay AID1159580 (chemical genetic matrix, 2015)
Several values for one entry are separate records, joined by “and”; a condition that tells them apart may be missing. Equal entries are not always repeated. The whole screen tested about 5,500 compounds, of which about 2,000 (36%) were called active. Roughly 18% stayed inconclusive and do not appear here. No stated cut-off is given here; in the data, active means normalized growth mostly below about 0.91 (no sharp cut-off); inconclusive means no clear call, values can overlap the other calls; inactive means mostly above about 0.92. This is one part of the list.

Assay: chemical genetic growth profiling, strain panel (AID 1159580);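 further: tested at 20 µM; growth read once vehicle control cultures reached saturation at 30 °C; 1 = growth at the plate median or of vehicle wells; lower values mean less growth of the strain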
Conditions: S. cerevisiae deletion strains, growth OD

Measured: normalized growth

Nc1ccc(S(=O)(=O)Nc2nccs2)cc1
inactive: locus YAL013W, strain DEP1, hits give low values 1.01 | locus YAL021C, strain ccr4, hits give low values 1.02 | locus YAL026C, strain drs2, hits give low values 1.01 | locus YAL030W, strain snc1, hits give low values 1.02 | locus YBL061C, strain skt5, hits give low values 1.01 | locus YBR009C, strain hhf1, hits give low values 1 | locus YBR021W, strain FUR4, hits give low values 1 | locus YBR023C, strain chs3, hits give low values 1.03 | locus YBR171W, strain sec66, hits give low values 1.03 | locus YBR229C, strain ROT2, hits give low values 1 | locus YBR231C, strain swc5, hits give low values 1.04 | locus YBR279W, strain paf1, hits give low values 1.01 | locus YCL011C, strain gbp2, hits give low values 1.01 | locus YCL016C, strain dcc1, hits give low values 1 | locus YCL029C, strain bik1, hits give low values 0.998 | locus YCL069W, strain vba3, hits give low values 1.01 | locus YCR088W, strain abp1, hits give low values 1.01 | locus YDL005C, strain med2, hits give low values 1.01 | locus YDL035C, strain GPR1, hits give low values 1.04 | locus YDL040C, strain nat1, hits give low values 1.02 | locus YDL074C, strain BRE1, hits give low values 1.01 | locus YDL101C, strain DUN1, hits give low values 1 | locus YDL134C, strain PPH21, hits give low values 1.01 | locus YDL185W, strain tfp1, hits give low values 1.01 | locus YDL192W, strain arf1, hits give low values 1.01 | locus YDR001C, strain nth1, hits give low values 1.02 | locus YDR069C, strain doa4, hits give low values 1.02 | locus YDR101C, strain arx1, hits give low values 1 | locus YDR137W, strain rgp1, hits give low values 1.02 | locus YDR150W, strain NUM1, hits give low values 1.01 | locus YDR159W, strain sac3, hits give low values 1.02 | locus YDR162C, strain NBP2, hits give low values 1.02 | locus YDR195W, strain ref2 1.01 | locus YDR297W, strain sur2, hits give low values 1.02 | locus YDR318W, strain mcm21, hits give low values 0.985 | locus YDR334W, strain swr1, hits give low values 1.01 | locus YDR335W, strain msn5, hits give low values 1.02 | locus YDR388W, hits give low values 0.995 | locus YDR392W, strain spt3, hits give low values 0.954 | locus YDR502C, strain sam2, hits give low values 1.01 | locus YEL003W, strain gim4, hits give low values 1.02 | locus YEL037C, strain rad23, hits give low values 1.01 | locus YEL061C, strain CIN8 (second series), hits give low values 1.01 | locus YEL061C, strain CIN8, hits give low values 1 | locus YER015W, strain faa2, hits give low values 1.04 | locus YER016W, strain bim1, hits give low values 0.997 | locus YER110C, hits give low values 0.995 | locus YER111C, strain swi4, hits give low values 1.01 | locus YER155C, strain BEM2 (second series), hits give low values 1.01 | locus YER155C, strain BEM2, hits give low values 0.996 | locus YER167W, strain BCK2, hits give low values 1.03 | locus YFR010W, strain ubp6, hits give low values 1.02 | locus YGL078C, strain dbp3, hits give low values 1.01 | locus YGL086W, strain mad1, hits give low values 1.02 | locus YGL167C, strain pmr1, hits give low values 1.02 | locus YGL173C, strain kem1, hits give low values 1.02 | locus YGL227W, strain vid30, hits give low values 1.02 | locus YGL240W, strain doc1, hits give low values 1.02 | locus YGL248W, strain PDE1, hits give low values 1.02 | locus YGL253W, strain hxk2, hits give low values 1.02 | locus YGR078C, strain PAC10, hits give low values 1 | locus YGR135W, strain pre9, hits give low values 1.01 | locus YGR229C, strain SMI1, hits give low values 1.01 | locus YGR252W, strain gcn5, hits give low values 1.06 | locus YHR013C, strain ard1, hits give low values 1 | locus YHR027C, strain rpn1, hits give low values 1.02 | locus YHR030C, strain SLT2, hits give low values 1.01 and 0.999 | locus YHR079C, strain IRE1 (second series), hits give low values 0.995 | locus YHR079C, strain IRE1, hits give low values 1.03 | locus YHR094C, strain hxt1, hits give low values 0.99 | locus YHR129C, strain ARP1, hits give low values 1 | locus YHR142W, strain chs7, hits give low values 1.01 | locus YHR200W, strain rpn10, hits give low values 1 | locus YIL066C, strain RNR3, hits give low values 1.02 | locus YIL073C, strain SPO22, hits give low values 1 | locus YIL125W, strain kgd1, hits give low values 1.01 | locus YIR030C, strain dcg1, hits give low values 0.995 | locus YJL092W, strain hpr5, hits give low values 1.01 | locus YJL095W, strain BCK1 (second series), hits give low values 1.02 | locus YJL095W, strain BCK1, hits give low values 1 | locus YJL115W, strain asf1, hits give low values 1.02 | locus YJL129C, strain trk1, hits give low values 1.02 | locus YJL134W, strain LCB3, hits give low values 1.01 | locus YJL154C, strain vps35, hits give low values 1.01 | locus YJL164C, strain tpk1, hits give low values 0.996 | locus YJL166W, strain qcr8, hits give low values 1.03 | locus YJL168C, strain set2, hits give low values 0.992 | locus YJL187C, strain SWE1 (second series), hits give low values 1.01 | locus YJL187C, strain SWE1, hits give low values 1.02 | locus YJR043C, strain POL32, hits give low values 1 | locus YJR066W, strain TOR1, hits give low values 0.939
